In PubChem BioAssay (NCATS):
Records with an inconclusive call do not appear. Activity calls are given as the source filed them. The call rests on the fitted dose curve; in most records, active means well fitted curve in the direction sought with a large enough effect; inconclusive means small, poorly fitted or top-dose-only effect, or another doubt; inactive means no such curve, though single readings can be large; an effect the other way counts as inactive or inconclusive. Starred links: 1 amine or outer side, 2 acyl side, 3 side chain; linkers in the order of their positions; H or OH if unused. Positions of bridges follow the written chain, without caps; N, C: chain ends. Non-standard residues stand in square brackets, D forms with d. Residues, ends and D or L forms follow the SMILES beside them. Chains are numbered I, II in the order given. Actinocin(9to1) = Cc1c2oc3c(C)ccc(C(=O)[*:1])c3nc-2c(C(=O)[*:2])c(N)c1=O; NMeV = CN[CH](C(=O)O)C(C)C; Sar = CNCC(=O)O

Columns and labels:
[1] = Quantitative High-Throughput drug screen in 47 multiple myeloma cell lines against the NCATS MIPE library collection: KMS28PE_JCRB cell viability assay (AID 1918983); further: nearly all actives have a fitted effect of over 35% in size
Procedure, shortened: (§1)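 Myeloma cells (500/well) treated with MIPE 4.0 compounds for 48 h at 37 °C, 5% CO2. Viability read as ATP via CellTiter-Glo luminescence after 5 min at RT; DMSO-only wells = 100%, media-only = 0% viability.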

[2] = Quantitative High-Throughput drug screen in 47 multiple myeloma cell lines against the NCATS MIPE library collection: KMS34_JCRB cell viability assay (AID 1918985); further: nearly all actives have a fitted effect of over 40% in size
Procedure, shortened: as §1

[3] = Quantitative High-Throughput drug screen in 47 multiple myeloma cell lines against the NCATS MIPE library collection: OCIMY5_PLB cell viability assay (AID 1918988); further: nearly all actives have a fitted effect of over 65% in size
Procedure, shortened: as §1

[4] = Quantitative High-Throughput drug screen in 47 multiple myeloma cell lines against the NCATS MIPE library collection: OPM1_PLB cell viability assay (AID 1918989); further: nearly all actives have a fitted effect of over 40% in size
Procedure, shortened: as §1

[5] = Quantitative High-Throughput drug screen in 47 multiple myeloma cell lines against the NCATS MIPE library collection: SKMM1_PLB cell viability assay (AID 1919863); details: SKMM1 myeloma viability, CellTiter-Glo ATP, 48 h; viability: active compounds read low; further: nearly all actives have a fitted effect of over 35% in size
Procedure, shortened: as §1

[6] = Quantitative High-Throughput drug screen in 47 multiple myeloma cell lines against the NCATS MIPE library collection: U266_ATCC cell viability assay (AID 1919864); further: nearly all actives have a fitted effect of over 35% in size
Procedure, shortened: as §1

[7] = Quantitative High-Throughput drug screen in 47 multiple myeloma cell lines against the NCATS MIPE library collection: XG6_PLB cell viability assay (AID 1919865); further: nearly all actives have a fitted effect of over 40% in size
Procedure, shortened: as §1

[8] = Quantitative High-Throughput drug screen in 47 multiple myeloma cell lines against the NCATS MIPE library collection: XG1_PLB cell viability assay (AID 1919866); further: nearly all actives have a fitted effect of over 35% in size
Procedure, shortened: as §1

[9] = Quantitative High-Throughput drug screen in 47 multiple myeloma cell lines against the NCATS MIPE library collection: VP6_DJ cell viability assay (AID 1919867); further: nearly all actives have a fitted effect of over 40% in size
Procedure, shortened: as §1

[10] = Quantitative High-Throughput drug screen in 47 multiple myeloma cell lines against the NCATS MIPE library collection: UTMC2_PLB cell viability assay (AID 1919868); details: CellTiter-Glo ATP luminescence, 48 h; viability (% of DMSO control): at 45.8 µM (top of the series); further: nearly all actives have a fitted effect of over 55% in size
Procedure, shortened: as §1

[11] = Quantitative High-Throughput drug screen in 47 multiple myeloma cell lines against the NCATS MIPE library collection: PCM6_Riken cell viability assay (AID 1919870); further: nearly all actives have a fitted effect of over 30% in size
Procedure, shortened: as §1

[12] = Quantitative High-Throughput drug screen in 47 multiple myeloma cell lines against the NCATS MIPE library collection: RPMI8226_ATCC cell viability assay (AID 1919871); further: nearly all actives have a fitted effect of over 30% in size
Procedure, shortened: as §1

[13] = Quantitative High-Throughput drug screen in 47 multiple myeloma cell lines against the NCATS MIPE library collection: OPM2_DSMZ cell viability assay (AID 1919872); further: nearly all actives have a fitted effect of over 30% in size
Procedure, shortened: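 Myeloma cell lines, 500 cells per well, exposed to MIPE 4.0 library compounds for 48 h at 37C, 5% CO2. Viability from ATP by CellTiter-Glo luminescence; normalised to DMSO (100%) and media-only (0%) wells.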

[14] = Quantitative High-Throughput drug screen in 47 multiple myeloma cell lines against the NCATS MIPE library collection: KMS11_JCRBsus cell viability assay (AID 1919873); further: nearly all actives have a fitted effect of over 50% in size
Procedure, shortened: as §1

[15] = Quantitative High-Throughput drug screen in 47 multiple myeloma cell lines against the NCATS MIPE library collection: KMS28BM_JCRB cell viability assay (AID 1919874); further: nearly all actives have a fitted effect of over 35% in size
Procedure, shortened: as §1

[16] = Quantitative High-Throughput drug screen in 47 multiple myeloma cell lines against the NCATS MIPE library collection: OCIMY7_PLB cell viability assay (AID 1918987); details: OCI-MY7 myeloma viability, CellTiter-Glo ATP, 48 h; viability (% of DMSO): at 45.8 µM (top of the series); further: nearly all actives have a fitted effect of over 65% in size
Procedure, shortened: as §1

[17] = Quantitative High-Throughput drug screen in 47 multiple myeloma cell lines against the NCATS MIPE library collection: PE2_PLB cell viability assay (AID 1919869); further: nearly all actives have a fitted effect of over 35% in size
Procedure, shortened: as §1

[18] = molecular target: Cytochrome P450 3A4 (Homo sapiens) (UniProt P08684); experiment: qHTS for inhibitors of CYP3A4 against the NCATS DSHEA and TCM libraries (AID 1919971)
Chain of Cytochrome P450 3A4 (Homo sapiens) (P08684 whole entry, looked up): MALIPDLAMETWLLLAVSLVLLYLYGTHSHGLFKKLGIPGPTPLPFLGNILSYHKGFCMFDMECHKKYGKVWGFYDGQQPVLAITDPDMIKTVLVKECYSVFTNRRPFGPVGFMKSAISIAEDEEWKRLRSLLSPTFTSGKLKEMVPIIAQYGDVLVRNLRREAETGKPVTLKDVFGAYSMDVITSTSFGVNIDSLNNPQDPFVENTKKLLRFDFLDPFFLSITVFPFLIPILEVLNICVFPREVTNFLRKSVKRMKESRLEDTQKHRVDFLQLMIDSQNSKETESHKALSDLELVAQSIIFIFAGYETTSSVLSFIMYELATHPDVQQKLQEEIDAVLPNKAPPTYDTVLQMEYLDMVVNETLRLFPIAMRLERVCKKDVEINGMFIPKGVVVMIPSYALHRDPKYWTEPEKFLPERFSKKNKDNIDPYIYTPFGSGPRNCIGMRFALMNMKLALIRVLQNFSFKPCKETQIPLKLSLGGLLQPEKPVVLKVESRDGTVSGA
Procedure, shortened: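 Light output from converted D-luciferin reports remaining CYP activity. Compounds preincubate with enzyme and substrate for 15 min; NADPH regeneration (1x final) runs the reaction for 30-45 min.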
Potency means the concentration at half of the fitted maximal effect.

C=C1C[C@@]2(O)O[C@@]3(C[C@H]2C(C)C)[C@H](C)CC[C@H]13
inactive: Potency [1] | Potency [2] | Potency [3] | Potency [4] | viability [5] 114% | Potency [6] | Potency [7] | Potency [8] | Potency [9] | Potency [10] | Potency [11] | Potency [12] | Potency [13] | Potency [14] | Potency [15]

CS[C@H]1SC[C@@H]2C(=O)N(C)[C@H](C(C)C)C(=O)OC[C@H](NC(=O)c3cnc4ccccc4n3)C(=O)N[C@H](C)C(=O)N(C)[C@@H]1C(=O)N(C)[C@H](C(C)C)C(=O)OC[C@H](NC(=O)c1cnc3ccccc3n1)C(=O)N[C@H](C)C(=O)N2C
active: Potency [1] 3 nM | Potency [2] 4.7 nM | Potency [16] 41.8 nM | Potency [3] 2.1 nM | Potency [6] 6.6 nM | Potency [7] 1 nM | Potency [9] 1 nM | Potency [10] 1 nM | Potency [17] 1 nM | Potency [11] 1 nM | Potency [12] 10.5 nM | Potency [14] 3.3 nM | Potency [15] 1.7 nM

COC1=C(OC)C(=O)C(CC=C(C)CCC=C(C)CCC=C(C)CCC=C(C)CCC=C(C)CCC=C(C)CCC=C(C)CCC=C(C)CCC=C(C)CCC=C(C)C)=C(C)C1=O
inactive: Potency [1] | Potency [2] | Potency [16] | viability [5] 99.4% | Potency [7] | Potency [8] | Potency [10] | Potency [17] | Potency [11]

COc1cc(CCc2cc(NC(=O)c3ccc(N4C[C@@H](C)N[C@@H](C)C4)cc3)n[nH]2)cc(OC)c1
active: Potency [1] 13200 nM | Potency [2] 16600 nM | Potency [16] 18700 nM | Potency [3] 16600 nM | Potency [6] 20900 nM | Potency [7] 8330 nM | Potency [8] 14800 nM | Potency [9] 7430 nM | Potency [10] 4180 nM | Potency [11] 13200 nM | Potency [12] 18700 nM | Potency [13] 13200 nM | Potency [14] 4690 nM | Potency [15] 16600 nM

COc1ccc(CCC(=O)c2c(O)cc(O[C@@H]3O[C@H](CO)[C@@H](O)[C@H](O)[C@@H]3O[C@@H]3O[C@@H](C)[C@H](O)[C@@H](O)[C@@H]3O)cc2O)cc1O
active: Potency [16] 10500 nM | Potency [6] 8330 nM | Potency [7] 5260 nM | Potency [8] 7430 nM | Potency [9] 9350 nM | Potency [10] 9350 nM | Potency [11] 7430 nM
inactive: Potency [1] | Potency [2] | Potency [4] | viability [5] 101% | Potency [13] | Potency [15]

Cc1ccc([N+](=O)[O-])cc1S(=O)(=O)N(C)N=Cc1cnc2ccc(Br)cn12
active: Potency [1] 41.8 nM | Potency [2] 14.8 nM | Potency [3] 18.7 nM | Potency [4] 8.3 nM | Potency [5] 52.6 nM | Potency [6] 20.9 nM | Potency [17] 7.4 nM | Potency [12] 46.9 nM | Potency [14] 6.6 nM | Potency [15] 23.5 nM

Cc1nc(NC(=O)N2CCC[C@@H]2C(N)=O)sc1-c1ccnc(C(C)(C)C(F)(F)F)c1
inactive: Potency [11]
active: Potency [1] 296 nM | Potency [2] 1870 nM | Potency [3] 935 nM | Potency [4] 2960 nM | Potency [5] 6620 nM | Potency [6] 8330 nM | Potency [7] 1870 nM | Potency [8] 3320 nM | Potency [17] 4690 nM | Potency [12] 3320 nM | Potency [13] 20900 nM | Potency [14] 166 nM | Potency [15] 1180 nM

Cc1c2oc3c(C)ccc(C(=O)NC4C(=O)NC(C(C)C)C(=O)N5CCCC5C(=O)N(C)CC(=O)N(C)C(C(C)C)C(=O)OC4C)c3nc-2c(C(=O)NC2C(=O)NC(C(C)C)C(=O)N3CCCC3C(=O)N(C)CC(=O)N(C)C(C(C)C)C(=O)OC2C)c(N)c1=O (stereo unspecified) (I: TVP[Sar][NMeV] / II: TVP[Sar][NMeV]; ester I:1-I:C, II:1-II:C; linker I:N-II:N via Actinocin(9to1); configuration not given here)
inactive: Potency [1] | Potency [2] | Potency [16] | Potency [4] | Potency [6] | Potency [7] | Potency [8] | Potency [9] | Potency [10] | Potency [17] | Potency [11] | Potency [12] | Potency [13] | Potency [15]

O=C1c2c(O)cccc2[C@@H]([C@@H]2O[C@H](CO)[C@@H](O)[C@H](O)[C@H]2O)c2cc(CO)cc(O)c21
active: Potency [18] 25100 nM
inactive: Potency [1] | Potency [2] | Potency [16] | Potency [3] | viability [5] 153% | Potency [6] | Potency [7] | Potency [8] | Potency [9] | Potency [17] | Potency [11] | Potency [12] | Potency [14] | Potency [15]

C=C(C)[C@@H]1CC[C@]2(C)CC[C@]3(C)[C@H](CC[C@@H]4[C@@]5(C)CC[C@H](O)C(C)(C)[C@H]5CC[C@]43C)[C@@H]12
inactive: Potency [1] | Potency [2] | Potency [3] | Potency [4] | Potency [7] | Potency [9] | Potency [10] | Potency [17] | Potency [11] | Potency [13] | Potency [14]

CCCCC(=O)O[C@]1(C(=O)CO)[C@@H](C)C[C@H]2[C@@H]3CCC4=CC(=O)C=C[C@]4(C)[C@@]3(F)[C@@H](O)C[C@@]21C
inactive: Potency [1] | viability [5] 122% | Potency [6] | Potency [7] | Potency [8] | Potency [17] | Potency [13] | Potency [15]
active: Potency [2] 37.2 nM | Potency [3] 9.3 nM | Potency [4] 37.2 nM | Potency [9] 14800 nM | Potency [12] 11.8 nM
